The values that follow come from PubChem BioAssay.

The source made the active and inactive calls.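 How the source made its calls, unless noted: active means inhibition at or above 50% at 10 µM; inactive means inhibition below 50%.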

Experiment [1] in a line: inhibitors of TNFa-induced NFkB p65 translocation, primary screen, imaging, HUVEC, MLSMR starter and 10KST1 sets (AID 438;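 active means inhibition above 20% together with a positive visual image hit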;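 further: compound added about 3h40 before a 20 min TNFalpha stimulation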;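 on inhibition: signal is the nuclear over cytoplasmic p65 intensity ratio per well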). To be noted: HUVEC TNFa-induced p65 nuclear translocation; cell count: measured here: nuclei count (cytotoxicity indicator), at 2.08 µM; inhibition: at 2 µM, stronger effect = higher value, 0% TNFa-plus-vehicle, 100% no-TNFa wells.
Experiment [2] in a line: inhibitors of mutant huntingtin aggregation, primary screen, imaging, exon1htt(103Q)mCFP cells, high-content imaging (AID 483;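 active means visual image review flags a hit and inhibition of aggregation exceeds 20%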;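 further: compound exposure lasted 3 days before fixation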;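 on nuclei count: percent of the per-plate median nuclei count of sample wells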). To be noted: exon1htt(103Q)mCFP cell line, aggregate imaging, at 2 µM; inhibition of aggregation: stronger effect = higher value; nuclei count: measured here: cell count, toxicity.
The nature of experiment [3]: inhibitors of E-selectin induction by TNFa, primary screen, imaging, HUVEC, immunofluorescence, MLSMR starter and 10KST1 sets (AID 487;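 active means visually confirmed hit in the image check and inhibition above 20%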;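 on inhibition: signal is fraction of cell area covered by stained E-selectin grains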;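 on nuclei count: 100% = median nuclei count of all wells on the same plate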). As to conditions: HUVEC TNFalpha-induced E-selectin immunofluorescence imaging, at 2 µM; inhibition: stronger effect = higher value; nuclei count: measured here: cell number, toxicity.
Experiment [4] concerns the target Voltage-gated potassium channel subunit beta-2 (Rattus norvegicus) (UniProt P62483). In words: KvBeta enzyme negative modulators, primary screen, biochemical, NADPH fluorescence (AID 622;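 active means fluorescence slope higher than the sample average by over 3 SD, cut at about -0.22 in these data, passing the limit was not always enough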;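 further: slope of raw intensity against log time taken from 70 to 1610 s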). To be noted: recombinant KvBeta, 4-cyanobenzaldehyde reduction, at 10 µM, stronger effect = higher value.
For experiment [5] the target is unchanged. Nature of the experiment: KvBeta positive modulators, primary screen, biochemical, NADPH fluorescence (AID 623;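 active means NADPH fluorescence slope more negative than the mean of all samples by about 3 SD, 99.7% confidence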;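 further: fluorescence intensity change per second fitted from 20 to 320 s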). As to conditions: Recombinant KvBeta, NADPH fluorescence decrease slope, 10 min; at 10 µM; stronger effect = lower value.
In experiment [6] the target is Alpha-2C adrenergic receptor (Homo sapiens) (UniProt P18825). In words: modulators of alpha2C/GIRK thallium flux, primary screen, cell-based, HEK293 alpha2C/GIRK1/2 (AID 624;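 active means fluorescence slope after compound addition differing from the mean of all screened samples at 99.7% confidence, in either direction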;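 further: slope of fluorescence ratio to pre-addition baseline per second over 15 to 24 s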). As to conditions: thallium flux BTC fluorescence, at 10 µM, actives lie on both sides.
The nature of experiment [7]: inhibitors of Sendai virus-induced IRF3 signaling, primary screen, TLR/RLR signaling modifier project, cell-based, Sendai virus stimulus, luciferase, 10K MLSCN set (AID 602276).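 Further: firefly luciferase from ISG56 promoter only with Renilla not read in this screen; 0% = Sendai virus plus DMSO and 100% = medium plus DMSO without virus.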 To be noted: HEK293 RL24 IRF3 luciferase reporter, at 10 µM, stronger effect = higher value. On the technique in general: In a reporter assay the amount or activity of a reporter protein is the signal.
Experiment [8] is described as follows: inhibitors of poly I:C-induced TLR3 signaling, primary screen, cell-based, poly I:C stimulus, luciferase, 10K MLSCN set (AID 602277;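 active means inhibition of the reporter signal at or above 50%; inactive means inhibition below 50%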). As to conditions: HEK293-TLR3 RL24 IRF3 luciferase reporter, at 10 µM, stronger effect = higher value.

Sequence of Voltage-gated potassium channel subunit beta-2 (Rattus norvegicus) (P62483 whole entry, looked up): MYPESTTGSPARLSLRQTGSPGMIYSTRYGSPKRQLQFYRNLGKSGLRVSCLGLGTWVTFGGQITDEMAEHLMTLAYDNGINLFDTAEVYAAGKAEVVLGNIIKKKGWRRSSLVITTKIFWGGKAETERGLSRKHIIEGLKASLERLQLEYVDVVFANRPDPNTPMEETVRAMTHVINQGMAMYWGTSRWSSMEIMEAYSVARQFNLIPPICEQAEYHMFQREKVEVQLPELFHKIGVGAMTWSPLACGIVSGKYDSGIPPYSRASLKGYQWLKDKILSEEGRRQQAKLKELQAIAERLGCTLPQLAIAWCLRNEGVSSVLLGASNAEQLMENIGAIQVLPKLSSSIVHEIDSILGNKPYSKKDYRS
Sequence of Alpha-2C adrenergic receptor (Homo sapiens) (P18825 whole entry, looked up): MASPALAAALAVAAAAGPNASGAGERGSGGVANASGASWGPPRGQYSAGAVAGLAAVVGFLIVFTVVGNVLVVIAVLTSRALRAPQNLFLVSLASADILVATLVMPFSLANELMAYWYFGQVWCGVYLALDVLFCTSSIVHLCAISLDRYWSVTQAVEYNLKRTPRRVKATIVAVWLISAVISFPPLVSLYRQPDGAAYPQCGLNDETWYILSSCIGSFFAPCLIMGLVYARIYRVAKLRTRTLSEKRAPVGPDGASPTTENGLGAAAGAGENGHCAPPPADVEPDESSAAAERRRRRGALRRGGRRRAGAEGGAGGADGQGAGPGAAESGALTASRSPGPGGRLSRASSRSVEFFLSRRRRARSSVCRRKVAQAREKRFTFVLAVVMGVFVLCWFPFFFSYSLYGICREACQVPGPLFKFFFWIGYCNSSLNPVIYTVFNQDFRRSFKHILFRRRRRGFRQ

On to `COCCCN1C(=O)C(=O)/C(=C(/O)c2ccc(OCC(C)C)cc2C)C1c1cccnc1` (centres undefined), for which the cell count in experiment [1] turned out to be 299. Besides, the inhibition was -2.4% (inactive) in experiment [1], -28.7% (inactive) in experiment [3], 7.86% (inactive) in experiment [7] and 23.2% (inactive) in experiment [8]. The inhibition of aggregation in experiment [2] was -8.7% (inactive). Besides, the nuclei count was determined as 109% in experiment [2] and 110% in experiment [3]. Besides, the fluorescence slope in experiment [4] was -0.463 (inactive). The NADPH fluorescence slope in experiment [5] is 5.8e-06 (inactive). Also, in experiment [6], the slope is 0.00417 (inactive).

On to `CCOc1cc(C(=O)Nc2c3c(nn2C(C)(C)C)CS(=O)C3)cc(OCC)c1OCC` (centres undefined), for which, in experiment [1], the cell count came to 525. In addition, the inhibition is -16.3% (inactive) in experiment [1], 16.3% (inactive) in experiment [3], 6.91% (inactive) in experiment [7] and 3.04% (inactive) in experiment [8]. Moreover, in experiment [2], the inhibition of aggregation is -15.3% (inactive). In addition, the nuclei count in experiment [2] was determined as 109%; in experiment [3], 122%. Also, in experiment [4], the fluorescence slope is -0.545 (inactive). The NADPH fluorescence slope in experiment [5] was 2.6e-05 (inactive). In addition, in experiment [6], the slope is 0.00616 (inactive).

`CC(=O)Nc1cc2c(nc1C)nc(C)n2Cc1ccc(Br)cc1`: the cell count in experiment [1] is 419. Further, the inhibition in experiment [1] is -1.6% (inactive); in experiment [3], -83.5% (inactive); in experiment [7], 15% (inactive); in experiment [8], -9.25% (inactive). For the same compound, the inhibition of aggregation in experiment [2] was 7.8% (inactive). Besides, the nuclei count in experiment [2] worked out at 92%; in experiment [3], 118%. Besides, the fluorescence slope in experiment [4] was -0.526 (inactive). Besides, the NADPH fluorescence slope in experiment [5] is -0.000178 (inactive). Besides, in experiment [6], the slope is 0.00402 (inactive).

For the compound `Oc1ccc(Cl)cc1-c1cc(-c2ccccc2)n[nH]1`, the cell count in experiment [1] is 524. In addition, the inhibition is -11.4% (inactive) in experiment [1], -6.5% (inactive) in experiment [3], -23.7% (inactive) in experiment [7] and -37% (inactive) in experiment [8]. Further, the inhibition of aggregation in experiment [2] was 26.3% (inactive). For the same compound, the nuclei count was found to be 81.5% in experiment [2] and 80.2% in experiment [3]. Besides, the fluorescence slope in experiment [4] was -0.557 (inactive). Besides, in experiment [5], the NADPH fluorescence slope is -1.3e-05 (inactive). In addition, the slope in experiment [6] was 0.00732 (inactive).

`CCOC(=O)CSc1nnc(NC(=O)c2cccc(S(=O)(=O)N3CCCCC3)c2)s1`: in experiment [1], the cell count worked out at 626. In addition, the inhibition was -1.1% (inactive) in experiment [1], 20.8% (inactive) in experiment [3], 12.1% (inactive) in experiment [7] and 26.3% (inactive) in experiment [8]. The inhibition of aggregation in experiment [2] was -6.5% (inactive). The figures for the nuclei count in experiment [2] and in experiment [3] were 107% and 102%, respectively. Further, in experiment [4], the fluorescence slope is -0.37 (inactive). Besides, the NADPH fluorescence slope in experiment [5] is -9.8e-06 (inactive). For the same compound, the slope in experiment [6] is 0.00424 (inactive).

As to `CCOC(=O)c1c(NC(=O)COC(=O)c2c(C)noc2C)sc2c1CCC2`, in experiment [1], the cell count stood at 231. Further, the inhibition in experiment [1] is 7.8% (inactive); in experiment [3] it was -101% (inactive); in experiment [7], 14.6% (inactive); in experiment [8], 21.3% (inactive). Further, the inhibition of aggregation in experiment [2] is 29.9% (inactive). Moreover, the results for the nuclei count in experiment [2] and in experiment [3] were 103% and 109%, respectively. In experiment [4], the fluorescence slope was -0.472 (inactive). Also, in experiment [5], the NADPH fluorescence slope is -1.1e-05 (inactive). For the same compound, the slope in experiment [6] was 0.0054 (inactive).

In the case of `C=C(Cl)COC(=O)[C@H]1C2C=CC(C2)C1C(=O)O` (some centres undefined), the cell count in experiment [1] was found to be 347. Besides, the inhibition was -5% (inactive) in experiment [1], -29.7% (inactive) in experiment [3], -6.49% (inactive) in experiment [7] and 2.25% (inactive) in experiment [8]. Besides, the inhibition of aggregation in experiment [2] is -18.6% (inactive). In addition, the nuclei count was determined as 96.9% in experiment [2] and 124% in experiment [3]. Besides, the fluorescence slope in experiment [4] is -0.435 (inactive). Also, the NADPH fluorescence slope in experiment [5] is 5.3e-05 (inactive). Also, the slope in experiment [6] was 0.00591 (inactive).

`O=C(CCS(=O)(=O)c1cccc2nsnc12)N1CCN(Cc2ccc3c(c2)OCO3)CC1`: in experiment [1], the cell count turned out to be 582. For the same compound, the inhibition in experiment [1] is 4.1% (inactive); in experiment [3] it was -84.7% (inactive); in experiment [7], 2.36% (inactive); in experiment [8], 14.2% (inactive). Besides, the inhibition of aggregation in experiment [2] is -47.2% (inactive). Further, the nuclei count in experiment [2] is 53.4%; in experiment [3] it was 97.8%. The fluorescence slope in experiment [4] is -0.533 (inactive). Besides, the NADPH fluorescence slope in experiment [5] is -4.8e-05 (inactive). Further, the slope in experiment [6] was 0.00459 (inactive).

For the compound `CC1=C(C(=O)N2CCCCC2)C(c2cccs2)C2=C(CCCC2=O)N1` (centres undefined), the cell count in experiment [1] came out at 332. Further, the inhibition in experiment [1] was -3.9% (inactive); in experiment [3], -31.6% (inactive); in experiment [7], 7.2% (inactive); in experiment [8], 6.53% (inactive). The inhibition of aggregation in experiment [2] is 8.9% (inactive). For the same compound, the nuclei count was determined as 95.9% in experiment [2] and 92.4% in experiment [3]. Further, the fluorescence slope in experiment [4] is -0.29 (inactive). Moreover, in experiment [5], the NADPH fluorescence slope is -3.5e-05 (inactive). The slope in experiment [6] is 0.0061 (inactive).

With `CCOC(=O)Nc1cc(OC)c(OC)cc1Cc1nccc2cc(OC)c(OC)cc12`, in experiment [1], the cell count worked out at 444. Besides, the inhibition was -1.8% (inactive) in experiment [1], -20.1% (inactive) in experiment [3], -7.98% (inactive) in experiment [7] and 5.89% (inactive) in experiment [8]. In addition, in experiment [2], the inhibition of aggregation is -1.2% (inactive). The nuclei count was 111% in experiment [2] and 173% in experiment [3]. In experiment [4], the fluorescence slope was -0.532 (inactive). Moreover, the NADPH fluorescence slope in experiment [5] is 4.5e-06 (inactive). In addition, the slope in experiment [6] was 0.00447 (inactive).

On to `COCCn1c(=N)c(C(=O)NCCc2ccccc2)cc2c(=O)n3cccc(C)c3nc21`, for which, in experiment [1], the cell count worked out at 388. Moreover, the inhibition in experiment [1] is 4.3% (inactive); in experiment [3], -75.7% (inactive); in experiment [7], 9.73% (inactive); in experiment [8], 35.4% (inactive). In addition, the inhibition of aggregation in experiment [2] was -22.7% (inactive). Further, the values for the nuclei count in experiment [2] and in experiment [3] were 102% and 117%, respectively. Also, the fluorescence slope in experiment [4] is -0.0609 (inactive). The NADPH fluorescence slope in experiment [5] is 4.2e-06 (inactive). Besides, the slope in experiment [6] is 0.00428 (inactive).

As to `COc1cc(C2c3c(oc4c(C)cc(C)cc4c3=O)C(=O)N2Cc2cccnc2)ccc1O` (centres undefined), the cell count in experiment [1] amounted to 627. Moreover, the inhibition in experiment [1] is -2.7% (inactive); in experiment [3], 12.8% (inactive); in experiment [7], 16.4% (inactive); in experiment [8] it was 21.2% (inactive). Besides, in experiment [2], the inhibition of aggregation is 0.2% (inactive). Further, the nuclei count came to 107% in experiment [2] and 99.8% in experiment [3]. For the same compound, in experiment [4], the fluorescence slope was -0.476 (inactive). Further, in experiment [5], the NADPH fluorescence slope was -3.3e-05 (inactive). Also, in experiment [6], the slope is 0.00579 (inactive).

Take `CCOc1ccc(NC(=O)C2CC(=O)N(CC)C(=Nc3ccc4c(c3)OCO4)S2)cc1` (centres undefined): in experiment [1], the cell count worked out at 356. Moreover, the inhibition is -6.2% (inactive) in experiment [1], -125% (inactive) in experiment [3], -1.73% (inactive) in experiment [7] and 1.26% (inactive) in experiment [8]. In experiment [2], the inhibition of aggregation is 12.9% (inactive). For the same compound, the nuclei count in experiment [2] is 81.1%; in experiment [3], 113%. Besides, the fluorescence slope in experiment [4] was -0.358 (inactive). For the same compound, in experiment [5], the NADPH fluorescence slope is -6.3e-05 (inactive). Besides, the slope in experiment [6] was 0.00411 (inactive).

For the compound `COc1ccc(C(C)=O)c(OC(=O)c2ccc(OC)c(OC)c2)c1`, in experiment [1], the cell count was found to be 372. The inhibition is -0.3% (inactive) in experiment [1], -76% (inactive) in experiment [3], 13.2% (inactive) in experiment [7] and 22.8% (inactive) in experiment [8]. Also, the inhibition of aggregation in experiment [2] was 3.6% (inactive). Also, the nuclei count in experiment [2] worked out at 88.8%; in experiment [3], 100%. The fluorescence slope in experiment [4] is -0.376 (inactive). In experiment [5], the NADPH fluorescence slope was 8.8e-06 (inactive). In addition, in experiment [6], the slope was 0.00658 (inactive).

The term inhibition denotes the drop in the measured response relative to a control, in per cent.
